Here are results for eight compounds from PubChem BioAssay (EPA / NIEHS).

Results filed as inconclusive are left out. The source made the active and inactive calls. The calls were made as follows, unless noted: active = hit-call score of the fitted dose curve at least 0.9, where 1 is the maximum; inactive = score below 0.9.

The target in experiment [1] is human RAR-related Orphan Receptor gamma (RORg), RORC (gene 6097) (UniProt P51449). The experiment can be described thus: ATG_RORg_TRANS: Attagene TRANS-FACTORIAL HepG2 Assay for human RAR-related Orphan Receptor gamma (RORg) (AID 2283011; active = hit-call score of the fitted dose curve at least 0.9, where 1 is the maximum). The gist of the method: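 Readout: reporter transcript induction (RT-PCR, fluorescent primer extension, capillary electrophoresis) after 24 h compound exposure of transiently transfected HepG2 cells carrying a RORg-Gal4 chimera and GAL4-UAS reporters; DMSO served as baseline, with increasing signal fitted.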
Chain of human RAR-related Orphan Receptor gamma (RORg), RORC (gene 6097) (P51449 whole entry, looked up, the tested form may be a part): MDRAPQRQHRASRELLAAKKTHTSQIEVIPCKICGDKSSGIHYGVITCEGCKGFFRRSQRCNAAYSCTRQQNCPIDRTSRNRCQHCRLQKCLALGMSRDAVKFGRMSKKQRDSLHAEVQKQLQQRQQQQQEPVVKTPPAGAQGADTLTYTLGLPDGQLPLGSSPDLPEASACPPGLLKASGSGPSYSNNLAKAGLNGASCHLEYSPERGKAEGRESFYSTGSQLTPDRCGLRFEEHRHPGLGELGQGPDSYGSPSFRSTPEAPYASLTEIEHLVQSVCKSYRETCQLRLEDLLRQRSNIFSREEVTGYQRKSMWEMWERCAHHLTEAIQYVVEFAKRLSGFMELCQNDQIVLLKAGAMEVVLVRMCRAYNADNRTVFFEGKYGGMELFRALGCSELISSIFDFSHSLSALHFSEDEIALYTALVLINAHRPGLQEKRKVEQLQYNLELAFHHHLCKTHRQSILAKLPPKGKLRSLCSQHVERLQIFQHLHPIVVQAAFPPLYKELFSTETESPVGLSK

Read-out in experiment [2]: E-selectin (Homo sapiens) (UniProt P16581)
The experiment can be described thus: BSK_3C_Eselectin: BioMAP Diversity Plus: 3C Assay for Eselectin Biomarker Activity (AID 2283015).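 Also: cell surface E-selectin protein quantified by ELISA 24 h after dosing.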 The note with it: primary human endothelial cells (HUVEC); actives raise or lower the signal. The gist of the method:
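Primary human umbilical vein endothelial cells (3C system) were dosed with chemical and cell-surface E-selectin measured by ELISA 24 h later. Bidirectional curve fitting used DMSO as negative control and baseline.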

Read-out in experiment [3]: Interleukin-1 alpha (IL1a), IL1A (gene 3552)
As to the kind of experiment: BSK_BE3C_IL1a: BioMAP Diversity Plus: BE3C Assay for Interleukin-1 alpha (IL1a) Biomarker Activity (AID 2283016). To be noted: primary human bronchial epithelial cells; actives raise or lower the signal. The gist of the method: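 Cultures of primary human bronchial epithelial cells receive test chemical. After 24 h, IL-1a is quantified by ELISA, while parallel wells are fixed in TCA and SRB-stained for total protein. Changes in either direction are fitted relative to DMSO.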

Read-out in experiment [4]: Monocyte Chemoattractant Protein-1 (MCP1), CCL2 (gene 6347)
The experiment can be described thus: BSK_3C_MCP1: BioMAP Diversity Plus: 3C Assay for Monocyte Chemoattractant Protein-1 (MCP1) Biomarker Activity (AID 2283017). To be noted: primary human endothelial cells (HUVEC); actives raise or lower the signal. In a few lines:
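Primary human umbilical vein endothelial cells (3C system) were exposed to test chemical for 24 h, after which MCP-1 was quantified by ELISA. Activity was fitted bidirectionally against DMSO as negative control and baseline.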

Read-out in experiment [5]: Monocyte Chemoattractant Protein-1 (MCP1), CCL2 (gene 6347)
As to the kind of experiment: BSK_4H_MCP1: BioMAP Diversity Plus: 4H Assay for Monocyte Chemoattractant Protein-1 (MCP1) Biomarker Activity (AID 2283018). To be noted: primary human endothelial cells (HUVEC); actives raise or lower the signal. The gist of the method: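 Readout: MCP-1 ELISA on compound-treated HUVEC, sampled 24 h post-dosing. Baseline and negative control DMSO; bidirectional fit. Overt toxicity checked alongside by sulforhodamine B protein staining at time of biomarker measurement.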

Read-out in experiment [6]: Human Leukocyte Antigen - DR isotype (HLADR), HLA-DRA (gene 3122)
The experiment can be described thus: BSK_3C_HLADR: BioMAP Diversity Plus: 3C Assay for Human Leukocyte Antigen - DR isotype (HLADR) Biomarker Activity (AID 2283019).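 Also: ELISA of cell-surface HLA-DR on HUVEC 24 h after dosing.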 To be noted: primary human endothelial cells (HUVEC); actives raise or lower the signal. The gist of the method:
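Primary human umbilical vein endothelial cells (3C system) were dosed with compound and cell-surface HLA-DR was quantified by ELISA at 24 h. Activity was fitted bidirectionally against DMSO as negative control and baseline.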

Read-out in experiment [7]: Interleukin-8 (IL8), CXCL8 (gene 3576)
As to the kind of experiment: BSK_3C_IL8: BioMAP Diversity Plus: 3C Assay for Interleukin-8 (IL8) Biomarker Activity (AID 2283020). The note with it: primary human endothelial cells (HUVEC); actives raise or lower the signal. In a few lines: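 Human vascular endothelial cells (umbilical vein) in the 3C system; IL-8 level detected by ELISA at 24 h post-dose, with DMSO as baseline.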

Read-out in experiment [8]: Matrix Metallopeptidase 1 (MMP1), MMP1 (gene 4312)
As to the kind of experiment: BSK_BE3C_MMP1: BioMAP Diversity Plus: BE3C Assay for Matrix Metallopeptidase 1 (MMP1) Biomarker Activity (AID 2283024). To be noted: primary human bronchial epithelial cells; actives raise or lower the signal. In a few lines: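 Dose cells, wait 24 h, run MMP1 ELISA; cells are human bronchial epithelial primaries. Both increases and decreases relative to DMSO counted.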

The nature of experiment [9]: BSK_3C_Vis: BioMAP Diversity Plus: 3C Assay for Morphology Visualization (AID 2283025).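 Also: fitted both ways so gain or loss versus DMSO counts.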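 As to AC50: light microscopy image of cell morphology used as background control.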 To be noted: primary human endothelial cells (HUVEC). In a few lines: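 Endothelial cells from human umbilical vein were treated with test chemicals for 24 h and inspected by light microscopy for changes in cell conformation.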
Read-out in experiment [10]: Pselectin, SELP (gene 6403)
The experiment can be described thus: BSK_4H_Pselectin: BioMAP Diversity Plus: 4H Assay for Pselectin Biomarker Activity (AID 2283026). To be noted: primary human endothelial cells (HUVEC); actives raise or lower the signal. In a few lines: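 Human vascular endothelium from umbilical vein; P-selectin measured by ELISA at 24 h post-dose, with cytotoxicity checked by sulforhodamine B total-protein staining in parallel cultures (0.1% SRB after 10% TCA fixation, read at 560 nm).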

Experiment [11] is described as follows: BSK_4H_SRB: Viability Assessment in the BioMAP Diversity Plus: 4H Assay (AID 2283027).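 Also: cells exposed to compound for 24 h before staining.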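 As to AC50: curves fitted both ways versus DMSO so AC50 may be loss or gain.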 To be noted: primary human endothelial cells (HUVEC). The gist of the method: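 Human umbilical vein endothelial cells were dosed with chemical and, after 24 h, fixed with 10% TCA, stained with 0.1% sulforhodamine B, and read at 560 nm to give total protein as a cytotoxicity measure. Bidirectional fitting relative to DMSO control.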

Read-out in experiment [12]: Thrombomodulin, THBD (gene 7056)
As to the kind of experiment: BSK_3C_Thrombomodulin: BioMAP Diversity Plus: 3C Assay for Thrombomodulin Biomarker Activity (AID 2283029). To be noted: primary human endothelial cells (HUVEC); actives raise or lower the signal. In a few lines: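 Thrombomodulin ELISA, human primary HUVEC, 24 h post-dose; data fitted in both directions relative to DMSO.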

Read-out in experiment [13]: Urokinase-type plasminogen activator receptor (uPAR), PLAUR (gene 5329)
The experiment can be described thus: BSK_4H_uPAR: BioMAP Diversity Plus: 4H Assay for Urokinase-type plasminogen activator receptor (uPAR) Biomarker Activity (AID 2283030). The note with it: primary human endothelial cells (HUVEC); actives raise or lower the signal. The gist of the method:
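Primary human umbilical vein endothelial cells were exposed to chemical for 24 h before cell-surface uPAR was quantified by ELISA. Activity was fitted bidirectionally against the DMSO negative control baseline.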

Experiment [14] has as its target Retinoic acid receptor RXR-alpha (Homo sapiens) (UniProt P19793). The experiment can be described thus: ATG_RXRa_TRANS: Attagene TRANS-FACTORIAL HepG2 Assay for human Retinoid X Receptor alpha (RXRa) (AID 2283012; active = hit-call score of the fitted dose curve at least 0.9, where 1 is the maximum). In a few lines: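 Cells (HepG2) carried transiently transfected GAL4-responsive reporter units. Following a 24 h chemical incubation, reporter mRNA induction was read via RT-PCR fragment analysis; DMSO served as negative control and baseline.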

Read-out in experiment [15]: Monokine induced gamma interferon (MIG), CXCL9 (gene 4283)
The experiment can be described thus: BSK_3C_MIG: BioMAP Diversity Plus: 3C Assay for Monokine induced gamma interferon (MIG) Biomarker Activity (AID 2283021). The note with it: primary human endothelial cells (HUVEC); actives raise or lower the signal. In a few lines:
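After 24 h of treatment, human umbilical vein endothelial cultures (3C system) had their MIG biomarker level determined by ELISA, with DMSO serving as negative control.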

Experiment [16] concerns the target human Vitamin D Receptor (VDR), VDR (gene 7421) (UniProt P11473). The experiment can be described thus: ATG_VDR_TRANS: Attagene TRANS-FACTORIAL HepG2 Assay for human Vitamin D Receptor (VDR) (AID 2283022; active = hit-call score of the fitted dose curve at least 0.9, where 1 is the maximum). In a few lines:
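HepG2 cells were transiently transfected with multiple GAL4-UAS reporter units, so signal reflects exogenous chimeric receptor-Gal4 activity. After 24 h compound exposure, reporter mRNA was measured by RT-PCR, fluorescent labelling and capillary electrophoresis, fitted for gain of signal versus DMSO.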

Experiment [17] can be described thus: BSK_BE3C_SRB: Viability Assessment in the BioMAP Diversity Plus: BE3C Assay (AID 2283028). The note with it: primary human bronchial epithelial cells. The gist of the method: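 Human primary bronchial epithelial cells were exposed to test chemicals for 24 h. Total protein in parallel cultures was then measured by staining with 0.1% sulforhodamine B after 10% TCA fixation, with absorbance read at 560 nm. Activity was fitted bidirectionally against DMSO.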

Experiment [18] in a line: BSK_3C_SRB: Viability Assessment in the BioMAP Diversity Plus: 3C Assay (AID 2283023).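 Also: fitted both ways against DMSO so a hit may be signal rise or drop.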 To be noted: primary human endothelial cells (HUVEC). In a few lines:
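Primary human umbilical vein endothelial cells in the 3C system were read 24 h after compound dosing. Total protein was stained with 0.1% sulforhodamine B after 10% TCA fixation and read at 560 nm, with bidirectional fitting against DMSO as baseline.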

Experiment [19] deals with human Retinoid X Receptor beta (RXRb), RXRB (gene 6257) (UniProt P28702). The experiment can be described thus: ATG_RXRb_TRANS: Attagene TRANS-FACTORIAL HepG2 Assay for human Retinoid X Receptor beta (RXRb) (AID 2283013; active = hit-call score of the fitted dose curve at least 0.9, where 1 is the maximum). The gist of the method: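 Multiplexed TRANS reporter assay in HepG2; 24 h dosing; reporter mRNA by RT-PCR/CE fluorescence; gain-of-signal relative to DMSO.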
Chain of human Retinoid X Receptor beta (RXRb), RXRB (gene 6257) (P28702 whole entry, looked up): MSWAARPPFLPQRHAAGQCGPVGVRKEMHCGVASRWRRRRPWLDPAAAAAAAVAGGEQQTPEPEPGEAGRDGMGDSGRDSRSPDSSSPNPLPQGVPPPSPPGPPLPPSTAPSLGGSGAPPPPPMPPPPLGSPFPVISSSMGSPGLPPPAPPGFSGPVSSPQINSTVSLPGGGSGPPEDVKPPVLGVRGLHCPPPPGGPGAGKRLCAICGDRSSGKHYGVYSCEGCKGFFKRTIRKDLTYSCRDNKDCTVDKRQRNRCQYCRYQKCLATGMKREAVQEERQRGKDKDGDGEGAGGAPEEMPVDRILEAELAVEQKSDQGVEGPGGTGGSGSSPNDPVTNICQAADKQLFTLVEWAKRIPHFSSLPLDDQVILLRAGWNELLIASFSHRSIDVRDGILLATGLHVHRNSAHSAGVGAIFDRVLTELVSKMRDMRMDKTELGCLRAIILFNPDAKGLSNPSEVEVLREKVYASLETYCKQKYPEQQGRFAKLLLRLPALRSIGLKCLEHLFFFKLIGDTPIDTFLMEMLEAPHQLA

Experiment [20] addresses human Thyroid Receptor alpha (THRa1), THRA (gene 7067) (UniProt P10827). The experiment can be described thus: ATG_THRa1_TRANS: Attagene TRANS-FACTORIAL HepG2 Assay for human Thyroid Receptor alpha (THRa1) (AID 2283014; active = hit-call score of the fitted dose curve at least 0.9, where 1 is the maximum). The gist of the method: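 HepG2 cells transiently transfected with multiplexed GAL4-UAS reporter units for exogenous chimeric THRa1-Gal4; reporter mRNA measured 24 h after dosing by RT-PCR, 6-FAM labelling, HpaI digestion and capillary electrophoresis. Gain-of-signal fitted versus DMSO baseline.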

Chain of Retinoic acid receptor RXR-alpha (Homo sapiens) (P19793 whole entry, looked up, the tested form may be a part): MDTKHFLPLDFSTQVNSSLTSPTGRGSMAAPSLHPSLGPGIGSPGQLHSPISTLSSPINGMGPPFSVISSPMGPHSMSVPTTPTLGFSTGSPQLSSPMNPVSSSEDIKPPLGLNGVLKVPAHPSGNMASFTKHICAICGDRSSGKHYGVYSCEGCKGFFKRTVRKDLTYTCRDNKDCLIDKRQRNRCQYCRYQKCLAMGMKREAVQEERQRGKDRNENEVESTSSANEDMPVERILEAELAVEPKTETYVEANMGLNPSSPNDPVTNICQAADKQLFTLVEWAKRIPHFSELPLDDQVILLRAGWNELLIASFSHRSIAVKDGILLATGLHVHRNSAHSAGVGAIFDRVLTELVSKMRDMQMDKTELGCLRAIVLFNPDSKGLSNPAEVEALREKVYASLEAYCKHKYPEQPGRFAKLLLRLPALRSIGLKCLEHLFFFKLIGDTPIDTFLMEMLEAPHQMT
Chain of E-selectin (Homo sapiens) (P16581 whole entry, looked up): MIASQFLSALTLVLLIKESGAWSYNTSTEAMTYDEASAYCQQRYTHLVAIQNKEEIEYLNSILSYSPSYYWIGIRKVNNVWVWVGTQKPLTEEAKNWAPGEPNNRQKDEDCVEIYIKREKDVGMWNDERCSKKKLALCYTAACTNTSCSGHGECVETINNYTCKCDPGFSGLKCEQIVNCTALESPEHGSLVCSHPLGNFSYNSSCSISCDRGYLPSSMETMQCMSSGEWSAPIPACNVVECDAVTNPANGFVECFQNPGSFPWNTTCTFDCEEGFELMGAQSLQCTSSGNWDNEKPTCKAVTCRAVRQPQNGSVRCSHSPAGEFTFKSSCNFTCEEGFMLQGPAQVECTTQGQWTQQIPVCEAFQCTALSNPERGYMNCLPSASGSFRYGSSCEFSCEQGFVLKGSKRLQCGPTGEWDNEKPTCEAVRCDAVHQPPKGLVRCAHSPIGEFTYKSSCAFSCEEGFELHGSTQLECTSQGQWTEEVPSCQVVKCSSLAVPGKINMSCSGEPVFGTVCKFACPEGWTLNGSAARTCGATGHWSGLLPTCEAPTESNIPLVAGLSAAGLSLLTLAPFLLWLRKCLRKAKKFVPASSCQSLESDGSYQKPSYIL
Chain of human Vitamin D Receptor (VDR), VDR (gene 7421) (P11473 whole entry, looked up, the tested form may be a part): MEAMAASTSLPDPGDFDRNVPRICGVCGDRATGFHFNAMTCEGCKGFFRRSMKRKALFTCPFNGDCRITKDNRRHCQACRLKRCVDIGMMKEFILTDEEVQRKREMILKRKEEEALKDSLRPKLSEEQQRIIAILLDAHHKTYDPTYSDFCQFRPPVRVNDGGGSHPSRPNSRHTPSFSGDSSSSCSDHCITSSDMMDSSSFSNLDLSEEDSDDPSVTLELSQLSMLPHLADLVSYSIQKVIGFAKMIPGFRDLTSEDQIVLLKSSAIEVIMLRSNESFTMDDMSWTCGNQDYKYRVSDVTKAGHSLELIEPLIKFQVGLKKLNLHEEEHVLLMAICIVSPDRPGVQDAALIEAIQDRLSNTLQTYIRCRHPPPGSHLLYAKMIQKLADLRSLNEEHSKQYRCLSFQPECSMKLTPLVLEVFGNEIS
Chain of human Thyroid Receptor alpha (THRa1), THRA (gene 7067) (P10827 whole entry, looked up, the tested form may be a part): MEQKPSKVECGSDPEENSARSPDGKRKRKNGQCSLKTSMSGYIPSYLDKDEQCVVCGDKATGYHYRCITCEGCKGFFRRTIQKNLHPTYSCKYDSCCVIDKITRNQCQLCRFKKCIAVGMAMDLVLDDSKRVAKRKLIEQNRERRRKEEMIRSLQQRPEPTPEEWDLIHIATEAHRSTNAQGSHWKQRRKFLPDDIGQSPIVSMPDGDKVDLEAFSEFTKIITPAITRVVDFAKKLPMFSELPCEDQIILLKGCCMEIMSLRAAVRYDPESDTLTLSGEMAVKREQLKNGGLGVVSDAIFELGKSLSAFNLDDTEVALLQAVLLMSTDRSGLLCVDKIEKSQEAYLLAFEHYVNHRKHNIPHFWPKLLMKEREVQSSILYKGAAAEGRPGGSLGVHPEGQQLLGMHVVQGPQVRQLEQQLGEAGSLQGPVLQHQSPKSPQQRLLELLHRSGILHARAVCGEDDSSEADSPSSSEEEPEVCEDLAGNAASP

Broadly, the AC50 is the concentration giving half of the maximal activity seen. `CC1(C)CC(N=C=O)CC(C)(CN=C=O)C1` (stereo unspecified): the outcome in [1], in experiment [2], in experiment [3], in [4], in [5] and in [6] was inactive. In addition, the result in experiment [7], in experiment [8], in [10], in experiment [11], in experiment [12] and in [13] was inactive. The concentration at half-maximal activity (AC50) in experiment [9] is 39 µM (active).

Turning to `Cc1ccc(Cl)cc1`, the compound was called inactive in experiment [14], in experiment [2], in experiment [3], in [4], in experiment [5] and in [6]. Further, the outcome in experiment [7], in experiment [15], in [16], in experiment [8], in [9] and in experiment [10] was inactive. Moreover, the outcome in [11], in experiment [17], in experiment [12] and in experiment [13] was inactive.

On to `Cc1nc(C)nc(N2C[C@@H](C)N(c3ccnc([C@@H](C)O)n3)[C@@H](C)C2)n1`, for which the outcome in experiment [14], in experiment [2], in experiment [3], in experiment [4], in experiment [5] and in experiment [6] was inactive. The result in experiment [7], in experiment [16], in [8], in experiment [9], in [10] and in [11] was inactive. Moreover, the result in experiment [17], in [12] and in [13] was inactive.

Turning to `Nc1ccc(S(=O)(=O)c2ccc(N)cc2)cc1`, the result in experiment [1], in experiment [2], in experiment [3], in experiment [4], in [5] and in experiment [6] was inactive. For the same compound, the outcome in experiment [7], in experiment [18], in [8], in experiment [9], in experiment [10] and in experiment [11] was inactive. The outcome in experiment [12] and in experiment [13] was inactive.

In the case of `CC1(C)NC(=O)NC1=O`, the compound was called inactive in experiment [19], in [20], in [2], in [3], in experiment [4] and in experiment [5]. Moreover, the result in experiment [6], in [7], in [15], in [16], in experiment [18] and in experiment [8] was inactive. Moreover, the result in [9], in [10], in [11], in [17], in experiment [12] and in experiment [13] was inactive.

For `COc1cc(S(=O)(=O)O)c(C)cc1N=Nc1c(O)ccc2cc(S(=O)(=O)O)ccc12`, the result in experiment [1], in experiment [2], in experiment [3], in experiment [4], in [5] and in experiment [6] was inactive. Also, the result in [7], in [16], in experiment [8], in experiment [9], in experiment [10] and in experiment [11] was inactive. Further, the outcome in experiment [17], in experiment [12] and in [13] was inactive.

As for `CC(=O)OCCOCCOCCOC(C)=O`, the result in experiment [19], in experiment [20], in [2], in experiment [3], in experiment [4] and in experiment [5] was inactive. Further, the result in [6], in experiment [7], in experiment [15], in experiment [18], in experiment [8] and in experiment [9] was inactive. For the same compound, the result in experiment [10], in experiment [11], in experiment [12] and in experiment [13] was inactive.

Take `NC(=O)Cn1c(=O)cc(CCN2CCN(c3nccc4sccc34)CC2)c2ccc(F)cc21`: the call in experiment [14], in experiment [2], in experiment [3], in experiment [4], in experiment [5] and in experiment [6] was inactive. In addition, the result in [7], in experiment [16], in experiment [8], in experiment [9] and in experiment [12] was inactive. The results for the half-maximal activity concentration (AC50) in experiment [10], in experiment [11] and in [13] were 3.25 µM (active), 3.97 µM (active) and 0.496 µM (active), respectively.
